What is called viability is a read-out of living cells in per cent, often relative to untreated cells.

The nature of this assay: MRP1 drug-resistance reversers in H69AR cells – cell-based, doxorubicin co-treatment, pilot screen (AID 601). Particulars: H69AR cells, CellTiter-Glo, 72 h; compound alone cytotoxicity; at 10 µM. Background: In ATP-based viability assays light output follows the ATP content of the culture.
Turning to `COc1cccc(-n2ccnc2SCC(=O)N2CCc3ccccc32)c1`, the viability was 102%.

For `C=CCc1cc(C(=O)N2CCCCC2)ccc1O`, the viability was 92.3%.

As for `CCN(CC)c1ccc(-c2nn3c(-c4cccnc4)nnc3s2)cc1`, the viability was 10.9%.

For the compound `Cc1ccc(NC(=O)CSc2nnc(-c3ccncc3)n2C)cc1C`, the viability was 92.2%.

Consider `O=C(Nc1ccc(Br)cc1F)c1sccc1-n1cccc1`, for which the viability turned out to be 83.1%.

As to `Cc1nc(CNS(=O)(=O)c2ccc3c(c2)OCCO3)cs1`, the viability was determined as 96.6%.

Regarding `CCOC(=O)c1[nH]c(C)c(C(=O)NCC2CCCO2)c1C` (stereo not given), the viability was found to be 101%.

For `N#CC1=C(N)N(c2ccccc2)C2=C(C(=O)CCC2)C1c1cccs1` (stereo not given), the viability was 70.3%.

Turning to `COc1cccc(C(=O)n2cnnc2N)c1OC`, the viability was 89.9%.

In the case of `COC(=O)c1cc2oc(C)cc2n1CC(=O)Nc1ccc(C)c(C)c1`, the viability worked out at 83.8%.

Take `O=C(CSCc1cnn(-c2ccccc2)c1-n1cccc1)NCC1CCCO1` (stereo not given): the viability came out at 93.7%.

`N=c1c(C(=O)NCc2ccc3c(c2)OCO3)cc2c(=O)n3ccccc3nc2n1Cc1cccnc1`: the viability was determined as 78.8%.

Take `Cc1cc(Br)ccc1NC(=O)CCN1C(=O)c2ccncc2C1=O`: the viability is 95.6%.

Regarding `O=C1N2c3ccccc3CCc3cccc(c32)C1(O)C(F)(F)F` (stereo not given), the viability worked out at 95.7%.

`Cn1c(SCC(=O)Nc2ccc3c(c2)oc2ccccc23)nnc1-c1ccccc1`: the viability was 69.4%.

Consider `CCOc1ccc(S(=O)(=O)Nc2cccc(Cl)c2)cc1`, for which the viability was 18.8%.

Take `Nn1c(CSc2nc3ccccc3o2)nnc1CSc1nc2ccccc2o1`: the viability turned out to be 103%.

On to `CC1=C(C(=O)OC2CCCCC2)C(c2cccnc2)n2ncnc2N1` (stereo not given), for which the viability was 81.8%.

As for `COC(=O)c1ccccc1NC(=O)C1CC(=O)N(c2ccccc2)C1` (stereo not given), the viability was found to be 102%.

For `O=C(c1ccc2c(c1)OCCO2)C1CCN(C(=O)c2ccc(F)cc2)CC1`, the viability came to 83.8%.

Turning to `Cc1nc(=S)n(-c2ccccc2)[nH]1`, the viability was 107%.

As for `CC(C)CC(=O)Nc1ccccc1-c1nnn(CC(=O)N2CCOCC2)n1`, the viability stood at 86.8%.

As for `O=C(c1ccccc1)N1CCCCC(Sc2nnnn2-c2ccccc2)C1=O` (stereo not given), the viability amounted to 104%.

Regarding `CC(=O)Nc1ccccc1OCc1nnc(-c2cccs2)o1`, the viability came to 98.1%.

On to `CCOc1ccc(CN2CCN(c3cc(C)nc4c5c(C)cc(C)nc5nn34)CC2)cc1`, for which the viability turned out to be 88.8%.

As to `CCSc1nnc2c(n1)OC=Nc1ccc(Br)cc1-2`, the viability came out at 99.7%.

For `Cc1ccc2nc(SCC(=O)NCc3ccco3)c(C#N)cc2c1`, the viability came to 62.2%.

For the compound `CCN(CC)c1ccc2cc(NC(=O)CCC(=O)O)c(=O)oc2c1`, the viability is 95.7%.

For `COc1ccc(CN(CC(=O)NCc2ccco2)C(=O)CCC(=O)Nc2nccs2)cc1`, the viability is 101%.

`CC(=O)c1cccc(NC(=O)N2C3CCC2CC(O)(c2cccnc2)C3)c1` (stereo not given): the viability came out at 106%.

For `Cc1nc2scc(-c3cccs3)c2c(=O)n1-n1cccc1`, the viability came to 99.3%.

For the compound `NC1=NC(c2ccc(Br)cc2)n2c(nc3ccccc32)N1` (stereo not given), the viability was found to be 81.4%.

As to `CSCC[C@@H](Nc1nc(-c2ccccc2)nc2c1oc1ccccc12)C(=O)O`, the viability was found to be 93.8%.

Consider `Cc1csc(SCC(=O)NC(=O)NCc2ccccc2)n1`, for which the viability came out at 95.2%.

Take `CCSc1ncc(C#N)c(=O)[nH]1`: the viability was 95%.

Take `CCSc1nnc(NC(=O)CSc2ncccn2)s1`: the viability was 107%.

Consider `COc1ccc(N2CCN(CCCNC(=O)C3(S(=O)(=O)c4ccc(Cl)cc4)CC3)CC2)cc1`, for which the viability amounted to 83.1%.

As for `COc1ccc(OC)c(C2=NOC(C(=O)NCCN3CCOCC3)C2)c1` (stereo not given), the viability worked out at 90.6%.

In the case of `COc1ccc(CN2CC(C(=O)NCc3ccccn3)CC2=O)cc1` (stereo not given), the viability was 105%.

With `c1ccc(-n2ncc3c(N4CCCCC4)ncnc32)cc1`, the viability worked out at 70%.

The record behind these values is PubChem BioAssay.
